Results from PubChem BioAssay (NCATS).
Where “and” joins values, the source holds several entries; their conditions need not be identical. Equal values may be shown once. Results filed as inconclusive are left out. More than one record can exist for a structure, and the calls need not agree. Calls of active or inactive are those of the source. Calls follow the shape of the full dose curve.
Potency is read from the fitted curve at half-maximal effect.

What follows are compounds tested against Cytochrome P450 1A2 (Homo sapiens) (UniProt P05177) (assay: p450-cyp1a2 (AID 410;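 as to activity change, negative = inhibition: -100% = full effect of reference inhibitor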)). Conditions: recombinant CYP1A2, luciferin-ME demethylation, luminescence; series mostly up to 57 µM; activity change, negative = inhibition: at the top concentration.
Chain of Cytochrome P450 1A2 (Homo sapiens) (P05177 whole entry, looked up): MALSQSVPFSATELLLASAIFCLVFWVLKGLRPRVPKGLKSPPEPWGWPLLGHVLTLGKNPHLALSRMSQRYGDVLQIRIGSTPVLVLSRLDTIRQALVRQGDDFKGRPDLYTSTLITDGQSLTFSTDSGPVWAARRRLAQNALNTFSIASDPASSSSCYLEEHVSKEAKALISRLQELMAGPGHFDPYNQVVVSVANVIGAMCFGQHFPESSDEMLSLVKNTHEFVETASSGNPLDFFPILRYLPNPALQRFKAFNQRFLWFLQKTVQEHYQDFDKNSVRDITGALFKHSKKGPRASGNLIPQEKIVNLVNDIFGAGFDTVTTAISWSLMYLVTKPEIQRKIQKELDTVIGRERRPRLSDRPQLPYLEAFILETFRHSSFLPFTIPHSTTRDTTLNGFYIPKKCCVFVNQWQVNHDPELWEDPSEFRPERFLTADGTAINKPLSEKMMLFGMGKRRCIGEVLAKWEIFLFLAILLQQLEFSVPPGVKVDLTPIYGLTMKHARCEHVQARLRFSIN
Description: The P450 gene superfamily is involved in metabolism and the clearance of xenobiotics. This assay used human CYP1A2 to measure the demethylation of luciferin 6' methyl ether (Luciferin-ME; Promega-Glo) to luciferin. The luciferin is then measured by luminescence after the addition of a luciferase detection regeant. Luciferin-ME concentration in the assay was equal to its Km for CYP1A2.
NCGC Assay Protocol Summary:
Two uL of enzyme and substrate mix (final concentrations: 20nM CYP1A2, 100uM Luciferin-ME, 100mM KPO4) were dispensed into a white, solid bottom 1536-well microtiter plate. 23nL of compound was transferred by a pin tool. The plate was incubated at room temperature for 10 min. Two uL of an NADPH regeneration solution (Promega supplied reagent) was dispensed and the reaction was allowed to continue for 60 min at room temperature. Then the reaction was stopped by reconstituted detection reagent. After another 20 min of incubation the plate was read on the ViewLux (Perkin Elmer) at 60 sec exposure and 2x2 binning. This protocol was carried out with Promega-Glo reagents and further information can be found at http://www.promega.com/tbs/tb325/tb325.pdf. Data were normalized to the to AC100 inhibition (57 uM furafylline).
For NC(=O)OCC(COC(N)=O)c1ccccc1, the “activity change, negative = inhibition” value was -10.8% (inactive). For CC[N+](CC)(CC)CCOc1cccc(OCC[N+](CC)(CC)CC)c1OCC[N+](CC)(CC)CC, the Potency was “inactive”. Cn1c(=O)c2[nH]cnc2n(C)c1=O was tested, and the Potency was “inactive”. For CN(Cc1cnc2nc(N)nc(N)c2n1)c1ccc(C(=O)N[C@@H](CCC(=O)O)C(=O)O)cc1, the “activity change, negative = inhibition” value was -17.7% (inactive). For CN1C(C(=O)Nc2ccccn2)=C(O)c2ccccc2S1(=O)=O, the Potency was “inactive and 20 µM (active)”. In the case of Cc1cc(C(C)(C)C)c(O)c(C)c1CC1=NCCN1, the Potency is reported as “inactive”. With CC(C)C(=O)Nc1ccc([N+](=O)[O-])c(C(F)(F)F)c1 the Potency was 2 µM (active) and 316 nM (active). With COc1cc2nc(N3CCN(C(=O)c4ccco4)CC3)nc(N)c2cc1OC the Potency was “inactive”. With CN1CCC(=C2c3ccccc3CC(=O)c3sccc32)CC1 the Potency was “inactive”. CC[C@@]1(O)C(=O)OCc2c1cc1n(c2=O)Cc2cc3c(CN(C)C)c(O)ccc3nc2-1 was tested, and the activity change, negative = inhibition was -17.9% [at 2.29 µM] (inactive). In the case of Nc1nnc(-c2cccc(Cl)c2Cl)c(N)n1, the Potency is reported as “inactive”. CCOC(=O)c1ncn2c1CN(C)C(=O)c1cc(F)ccc1-2 was tested, and the Potency was 1.58 µM (active). With Nc1c2c(nc3ccccc13)CCCC2 the Potency was 3.16 µM (active) and 794 nM (active) and 501 nM (active). With COC(=O)Nc1nc2ccc(C(=O)c3cccs3)cc2[nH]1 the Potency was 5.01 µM (active) and 1.58 µM (active) and 794 nM (active). In the case of Clc1ccc2c(c1)C(N1CCNCC1)=Nc1ccccc1O2, the Potency is reported as 12.6 µM (active) and 3.98 µM (active). O=c1c(-c2ccc(O)cc2)coc2cc(O)cc(O)c12 was tested, and the Potency was 10 µM (active) and 5.01 µM (active). For CN(C)CCC=C1c2ccccc2C=Cc2ccccc21, the Potency was “inactive and 12.6 µM (active)”. For Cn1c(=O)c2c(ncn2C)n(C)c1=O, the “activity change, negative = inhibition” value was -2.5% (inactive). COc1ccc2c(c1)c(CC(=O)O)c(C)n2C(=O)c1ccc(Cl)cc1 was tested, and the Potency was 10 µM (active). CS(=O)(=O)Nc1ccc([N+](=O)[O-])cc1Oc1ccccc1 was tested, and the Potency was 15.8 µM (active) and 12.6 µM (active). With CN(C)CCCN1c2ccccc2CCc2ccc(Cl)cc21 the Potency was 20 µM (active) and 5.01 µM (active) and 15.8 µM (active). In the case of Cc1cc(C(C)(C)C)cc(C)c1CC1=NCCN1, the Potency is reported as “inactive”. With O=C1N(c2ccccc2)c2ccccc2C1(Cc1ccncc1)Cc1ccncc1 the Potency was 15.8 µM (active). CN1CCN(CCCN2c3ccccc3Sc3ccc(Cl)cc32)CC1 was tested, and the Potency was 1 µM (active) and 2.51 µM (active). In the case of Cn1ccc2cc3c(cc21)CCN3C(=O)Nc1cccnc1, the Potency is reported as 25.1 nM (active) and 3.98 nM (active). For CN1CCC(=C2c3ccccc3C=Cc3ccccc32)CC1, the Potency was “inactive”. Nc1nc2c(ncn2COC(CO)CO)c(=O)[nH]1 was tested, and the Potency was “inactive”. For NCCCCCC(=O)O, the Potency was “inactive”. COc1nc(C)nc(Cl)c1NC1=NCCN1 was tested, and the Potency was “inactive”. For O=c1[nH]cc(F)c(=O)[nH]1, the “activity change, negative = inhibition” value was -15.1% (inactive). In the case of CCC1(c2ccccc2)C(=O)NCNC1=O, the Potency is reported as “inactive”. For O=C(Nc1ccc([N+](=O)[O-])cc1Cl)c1cc(Cl)ccc1O, the Potency was 3.98 µM (active) and 1.26 µM (active). In the case of N[C@@H](Cc1c[nH]c2ccc(O)cc12)C(=O)O, the “activity change, negative = inhibition” value is reported as -16.7% (inactive).
